Results: PubChem BioAssay (NCATS)
Several values for one entry are separate records, joined by “and”; a condition that tells them apart may be missing. Equal entries are not always repeated. Records with an inconclusive call do not appear. Entries that show only a call come without a potency. Activity calls are given as the source filed them. The call rests on the fitted dose curve; in most records, active means well fitted curve in the direction sought with a large enough effect; inconclusive means small, poorly fitted or top-dose-only effect, or another doubt; inactive means no such curve, though single readings can be large; an effect the other way counts as inactive or inconclusive.

Key:
[1] = Primary qHTS for small molecule stabilizers of the endoplasmic reticulum resident proteome: Secreted ER Calcium Modulated Protein (SERCaMP) assay (AID 1508630); settings: SH-SY5Y GLuc-SERCaMP (Gaussia luciferase released on ER calcium loss) secretion, thapsigargin, luminescence; series mostly up to 38.4 µM
Procedure, shortened: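 The SH-SY5Y reporter protocol was run at 3 concentrations up to 38.3 uM (primary) or 11 concentrations (follow-up): 16 h compound, 100 nM thapsigargin for 4 h, then extracellular luciferase luminescence.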

[2] = Primary qHTS for inhibitors of nuclear receptor binding SET domain protein 2 (NSD2) in an isogenic RCH-ACV NSD2 p.E1099K mutant (9B) (AID 1645876); settings: RCH-ACV NSD2 E1099K (9B) viability, CellTiter-Glo, 72 h; series mostly up to 44.9 µM; further: nearly all actives have a fitted effect of over 70% in size; further: potency means the concentration at half of the fitted maximal effect
[3] = Primary qHTS for inhibitors of nuclear receptor binding SET domain protein 2 (NSD2) in an RCH-ACV wild type WT cells (2C) (AID 1645877); settings: RCH-ACV (leukaemia line) NSD2 WT (2C) viability, CellTiter-Glo, 72 h; series mostly up to 44.9 µM; further: nearly all actives have a fitted effect of over 70% in size; further: potency means the concentration at half of the fitted maximal effect
[4] = biological target: N-terminal Xaa-Pro-Lys N-methyltransferase 1 (Homo sapiens) (UniProt Q9BV86); experiment: Confirmatory qHTS for Inhibitors of N-terminal methyltransferase 1 (NTMT1): MTaseGlo Assay (AID 1645874); settings: NTMT1 enzyme, MTase-Glo SAH luminescence; series mostly up to 100 µM; further: nearly all actives have a fitted effect of over 65% in size; further: potency means the concentration at half of the fitted maximal effect
Procedure, shortened: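 MTase-Glo luminescence measured SAH formed by 125 nM NTMT1 from 100 uM SAM and 1 uM SPKRIA peptide over 30 min at room temperature, following 15 min compound preincubation. Percent inhibition against no-enzyme and DMSO controls gave 4-parameter Hill fits.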

[5] = biological target: Papain (Carica papaya) (UniProt P00784); experiment: Primary qHTS assay for inhibitors of the protease papain (AID 1645873); settings: papain Z-FR-AMC cleavage, AMC fluorescence; series mostly up to 49.8 µM;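 further: papain turnover of Z-FR-AMC read as the AMC fluorescence gain over 10 min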
Chain of Papain (Carica papaya) (P00784 whole entry, looked up): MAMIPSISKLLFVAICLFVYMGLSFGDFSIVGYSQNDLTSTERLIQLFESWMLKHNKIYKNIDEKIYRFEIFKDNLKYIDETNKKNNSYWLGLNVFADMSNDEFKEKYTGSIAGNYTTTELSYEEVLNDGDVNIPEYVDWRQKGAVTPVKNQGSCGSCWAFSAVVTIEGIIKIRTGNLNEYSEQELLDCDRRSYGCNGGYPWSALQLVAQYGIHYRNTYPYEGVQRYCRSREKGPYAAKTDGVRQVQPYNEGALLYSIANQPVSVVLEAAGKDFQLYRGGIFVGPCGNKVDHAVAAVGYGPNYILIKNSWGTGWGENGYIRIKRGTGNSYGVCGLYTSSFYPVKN

Chain of N-terminal Xaa-Pro-Lys N-methyltransferase 1 (Homo sapiens) (Q9BV86 whole entry, looked up): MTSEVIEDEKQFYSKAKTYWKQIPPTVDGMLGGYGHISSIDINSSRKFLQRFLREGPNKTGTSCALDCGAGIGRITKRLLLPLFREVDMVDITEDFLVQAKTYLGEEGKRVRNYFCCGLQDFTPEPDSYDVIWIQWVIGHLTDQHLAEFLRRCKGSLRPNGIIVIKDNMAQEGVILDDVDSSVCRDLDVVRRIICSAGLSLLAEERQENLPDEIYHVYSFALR

SMILES | Potency [1] | Potency [2] | Potency [3] | Potency [4] | outcome [5]
CC(C)(C)OC(=O)Nc1ccc(-c2cc(C(=O)NCCCCCCC(=O)NO)no2)cc1 | inactive | 1.48 µM (active) | – | – | –
O=c1[nH]nc(Sc2ncc([N+](=O)[O-])s2)n1-c1ccc2c(c1)OCCO2 | inactive | 7.42 µM (active) | – | – | –
CC(O)C1C(=O)N2C(C(=O)O)=C(SC3CNC(C(=O)N(C)C)C3)C(C)C12 (configuration not stated) | inactive | inactive | – | – | –
N#CCNC(=O)c1ccc(-c2ccnc(Nc3ccc(N4CCOCC4)cc3)n2)cc1 | inactive | 817 nM (active) and 2.63 µM (active) | 1.15 µM (active) and 2.95 µM (active) | – | –
Cc1cc(N2CCOCC2)cc2[nH]c(-c3c(NC[C@@H](O)c4cccc(Cl)c4)cc[nH]c3=O)nc12 | inactive | 1.66 µM (active) | – | inactive | –
O=C1CCC[C@@H]2[C@H]3CCC[N+]4([O-])CCC[C@@H](CN12)[C@@H]34 (some centres not stated) | inactive | inactive | – | – | –
O=C(NCCCNc1nc(Nc2cccc(NC(=O)N3CCCC3)c2)ncc1I)c1cccs1 | inactive | 5.8 µM (active) and 1.48 µM (active) | – | 6760 nM (active) | –
COc1cccc2nc(-c3cccs3)nc(NN3C(=O)C=C(C)C3=O)c12 | inactive | 0.372 µM (active) | – | – | –
CCN(CC)CCNC(=O)c1ccc2nc(-c3ccccc3)c(-c3ccc(CN4CCC(n5c(=O)[nH]c6ccccc65)CC4)cc3)nc2c1 | inactive | 2.58 µM (active) and 3.32 µM (active) | 2.58 µM (active) and 4.17 µM (active) | – | –
O=C(O)[C@H](Cc1c[nH]c2ccccc12)N1C(=O)c2ccccc2C1=O | inactive | inactive | – | – | –
Cc1cc(C(=O)N2CCN(c3cccc(Cl)c3)CC2)n(-c2ccccc2)n1 | inactive | 2.09 µM (active) | – | – | –
COC(=O)Nc1ccc(-c2nc(N3CCOCC3)c3cnn(C4CCN(Cc5cccnc5)CC4)c3n2)cc1 | inactive | 0.833 µM (active) | – | – | –
C=CC(=O)Nc1cc2c(Nc3ccc(F)c(Cl)c3)ncnc2cc1C#CC(C)(C)N1CCN(C)CC1 | inactive | 2.63 µM (active) | 2.63 µM (active) | – | –
CN1CCN(c2cc(C(=O)Nc3ccc4c(c3)-c3c(c(C(N)=O)nn3-c3ccc(F)cc3)CC4)c(Cl)cn2)CC1 | inactive | 7.42 µM (active) | 8.33 µM (active) | – | –
O=c1c2ccccc2nc2n1CCc1c-2[nH]c2ccccc12 | inactive | inactive | inactive | – | inactive
CC(=O)OCCN1C(=O)c2c(C)nc3ccc(S(=O)(=O)N4CCOCC4)cc3c2C1=O | inactive | inactive | inactive | – | –
Cc1cn2cc(C(=O)N(C)CCO)cc(N[C@@H]3CCOc4cccc(C)c43)c2n1 | inactive | inactive | inactive | – | –
CC(C)(O)CCc1ccc(OCc2cc(-c3cccc(OC(F)F)c3)c3ncccc3c2)cc1 | inactive | 20.9 µM (active) | – | – | –
O=C(CCCCCCNC(=O)c1cnc(N(c2ccccc2)c2ccccc2)nc1)NO | inactive | 728 nM (active) and 2.95 µM (active) | 365 nM (active) and 2.09 µM (active) | – | –
CC(C)(C)c1cc(C(C)(C)C)c(NC(=O)c2c[nH]c3ccccc3c2=O)cc1O | inactive | 14.8 µM (active) | – | – | –

SMILES | Potency [1] | Potency [2] | Potency [3] | Potency [4] | outcome [5]
COCCn1c2c([n+](Cc3cnccn3)c1C)C(=O)c1ccccc1C2=O | inactive | 0.0042 µM (active) | 0.0059 µM (active) | – | –
CC[C@@]1(O)C(=O)OCc2c1cc1n(c2=O)Cc2cc3cc(O)ccc3nc2-1 | inactive | 0.0209 µM (active) | 0.0118 µM (active) | – | –
c1cc(-c2cnn3cc(-c4ccc(OCCN5CCCCC5)cc4)cnc23)ccn1 | inactive | 3.66 µM (active) and 3.72 µM (active) | 2.91 µM (active) and 3.32 µM (active) | – | –
Cc1cn2c(-c3cn[nH]c3)cnc2c(Nc2ccc(C(=O)N3CCNCC3)cc2F)n1 | inactive | 9.16 µM (active) | – | – | –
C[C@@H](Oc1cc(-n2cnc3ccc(CN4CCN(C)CC4)cc32)sc1C(N)=O)c1ccccc1C(F)(F)F | inactive | 0.0295 µM (active) | – | – | –
c1nc2nc(Nc3ccc(N4CCOCC4)cc3)nc(NC3CCCCC3)c2[nH]1 | inactive | 632 nM (active) and 662 nM (active) | – | – | –
CC1(C)CCC(c2ccc(Cl)cc2)=C(CN2CCN(c3ccc(C(=O)NS(=O)(=O)c4ccc(N[C@H](CCN5CCOCC5)CSc5ccccc5)c(S(=O)(=O)C(F)(F)F)c4)cc3)CC2)C1 | inactive | 1.03 µM (active) and 1.18 µM (active) | 365 nM (active) and 742 nM (active) | – | –
CC(C)[C@H](C(=O)Nc1ccc(C(=O)NO)cc1)c1ccccc1 | inactive | inactive | – | – | –
Nc1nc(-c2nn(Cc3ccccc3F)c3ncccc23)nc(N)c1N1CCOCC1 | inactive | inactive | inactive | – | –
CN1CC[C@@H](c2c(O)cc(O)c3c(=O)cc(-c4ccccc4Cl)oc23)[C@@H](O)C1 | inactive | 0.372 µM (active) | 0.332 µM (active) | – | –
O=C(Nc1cc(C(F)(F)F)cc(C(F)(F)F)c1)c1cc(Cl)ccc1O | inactive | 3.25 µM (active) and 2.63 µM (active) | 2.3 µM (active) and 2.95 µM (active) | – | –
COc1cc2c(Oc3ccc4[nH]c(C)cc4c3F)ncnc2cc1OCCCN1CCCC1 | inactive | 4.59 µM (active) and 6.61 µM (active) | 7.28 µM (active) and 7.42 µM (active) | – | –
COc1cc2c(cc1-c1c(C)noc1C)ncc1[nH]c(=O)n([C@H](C)c3ccccn3)c12 | inactive | 0.468 µM (active) | 0.468 µM (active) | – | –
C[C@]1(CO)CN(c2cc(C(=O)Nc3ccc4c(c3)-c3c(c(C(N)=O)nn3-c3ccc(F)cc3)CC4)c(Cl)cn2)C[C@@]1(C)CO | inactive | 3.25 µM (active) | 3.25 µM (active) | – | –
C[C@@H]1COC(Nc2ccc3ncnc(Nc4ccc(OCc5nccs5)c(Cl)c4)c3c2)=N1 | inactive | 13.2 µM (active) | 11.8 µM (active) | – | –
C[C@@H]1CN(CC(=O)Nc2ccc3c(c2)Cc2cccc(-c4cc(=O)cc(N5CCOCC5)o4)c2S3)C[C@H](C)O1 | inactive | 5.9 µM (active) | 4.68 µM (active) | – | –
CCCCCCCCCC(=O)N[C@@H](Cc1c[nH]c2ccccc12)C(=O)N[C@H](CC(N)=O)C(=O)N[C@@H](CC(=O)O)C(=O)N[C@@H]1C(=O)NCC(=O)N[C@@H](CCCN)C(=O)N[C@@H](CC(=O)O)C(=O)N[C@H](C)C(=O)N[C@@H](CC(=O)O)C(=O)NCC(=O)N[C@H](CO)C(=O)N[C@@H]([C@@H](C)CC(=O)O)C(=O)N[C@@H](CC(=O)c2ccccc2N)C(=O)O[C@@H]1C | inactive | inactive | inactive | – | –
COc1cc2ncn(-c3cc(OCc4ccccc4C(F)(F)F)c(C(N)=O)s3)c2cc1OC | inactive | 562 nM (active) and 1.05 µM (active) | 794 nM (active) and 1.18 µM (active) | – | –
Nc1ccc(C(=O)c2cc3c(ccc4ccccc43)[nH]2)cc1 | inactive | 2.41 µM (active) | 1.71 µM (active) | – | –
CC(C)C[C@H](NC(=O)CNC(=O)c1cc(Cl)ccc1Cl)B(O)O | inactive | 0.148 µM (active) | 0.0934 µM (active) | – | –
